SW480 rerep – induces DNA re-replication in SW480 colon adenocarcinoma cells. 1.8% of 340,000 active. SW480 DNA re-replication, Hoechst DNA content imaging, 48 h. Potency, µM (top dose mostly 46.1 µM), inactives show at the top dose re-replication activation, usual class: activators; also: % of control where 0% means no effect; nearly all actives have a fitted effect of over 55% in size
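Treated cells incubate 48 hr (37 C, 5% CO2), are stained 40 min with Hoechst, and nuclear fluorescence is enumerated; a rise in nuclei with high DNA signal marks re-replication.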
AT treatment – potential ataxia-telangiectasia treatment | Potency, µM (top dose mostly 57.5 µM), inactives show at the highest dose activation, actives largely listed as activators | AID 485349 | F2112 A-T fibroblasts, KAP-1 phosphorylation AlphaLISA; neocarzinostatin DNA damage 30 min before lysis | 0.19% of 320,000 active; also: % of control where 0% means no effect; nearly all actives have a fitted effect of over 45% in size
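hTERT-immortalized A-T patient fibroblasts (F2112), 500 cells/well in OPTI-MEM, 1% FBS, got compounds for 60 min, then NCS for 30 min at 37C. Lysates were then assayed for phospho-KAP-1 by AlphaLISA (anti-pKAP1 donor, anti-KAP1 acceptor beads), 6 hr at 25C.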
p53 reactivator – re-activators of mutant p53; H1299 p53-A138V BP100-luciferase reporter, luminescence, 24 h; Potency, µM (doses to about 92.2 µM), without a hit: at the top dose activity change, positive = activation, actives largely listed as activators; 0.063% of 320,000 active; AID 504706; also: % of control where 0% means no effect; nearly all actives have a fitted effect of over 45% in size
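H1299 (p53-null), stable ts p53-A138V + BP100-Luc; 1000 cells/well, Opti-MEM/10% FBS; cpd 4 pt, 1:5; 24 h, 37 deg C, 5% CO2; detection reagent 10 min RT; luminescence.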
ELG1 genotox – genotoxicity induction in ELG1-luciferase HEK293T cells. AID 504466. 1.3% of 330,000 active. HEK293T ELG1-luciferase reporter, luminescence, 16 h. Potency, µM (series often up to 46 µM), without a hit: at the top dose activity change, positive = activation, hits mostly activators; also: % of control where 0% means no effect; nearly all actives have a fitted effect of over 60% in size
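HEK293T cells expressing luciferase-tagged ELG1 were exposed to compound or DMSO vehicle for 16 hr at 37 °C and 5% CO2. Luciferase activity was then measured with ONE-Glo after 30 min at room temperature.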
ELG1 DNA repair – blocks ELG1-dependent DNA repair in HEK293T cells | AID 504467 | HEK293T ELG1-luciferase reporter, luminescence, 16 h; DNA damage induced by 5-fluorouridine | Potency, µM (titrated, usually from 46.1 µM), for the others: at the top dose activity change, negative = inhibition, usual class: inhibitors | 2.3% of 330,000 active; also: % is scaled to controls: 0 for no effect and ±100 for the full control effect; nearly all actives have a fitted effect of over 55% in size
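In this reporter screen, reduction of luminescence relative to DMSO vehicle indicated activity. Compounds and 5-fluorouridine were added together to 2,000 cells per well, incubated for 16 hr at 37 °C, then developed with ONE-Glo.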
MCF10A rerep – DNA re-replication induction in MCF 10a cells; MCF 10A DNA re-replication, Hoechst nuclear intensity, 48 h; 2.9% of 350,000 active; Potency, µM (highest dose often 46.1 µM), inactives show top-dose activity, positive = re-replication, usual class: activators; also: % of control where 0% means no effect; nearly all actives have a fitted effect of over 50% in size
The depositor's hits bear a star. An excerpt weighted towards active compounds, which were near 7.1% of everything screened. Calls follow the shape of the dose curve; as a rule, active = well fitted curve in the direction sought with a large enough effect; inconclusive = small, poorly fitted or top-dose-only effect, or another doubt; inactive = no such curve, though single readings can be large; an effect the other way counts as inactive or inconclusive. Potency is read from the fitted curve at half-maximal effect.

Results for O=C(/C=C/NCc1cccnc1)c1ccc(Br)cc1 ?
SW480 rerep: -0.6%; MCF10A rerep: inconclusive

Results for COc1ccc(CN(C)C(=O)C23CC4CC(CC(C4)C2)C3)c(OC)c1 ?
SW480 rerep: inconclusive; AT treatment: 4.9%; p53 reactivator: 1.2%; ELG1 genotox: -20.7%; ELG1 DNA repair: -6.3%; MCF10A rerep: 13µM*

What do the screens show for `CN1CCc2c(sc(NC(=O)c3ccc4ccccc4c3)c2C(N)=O)C1`?
AT treatment: 8.8%; p53 reactivator: 0.7%; ELG1 genotox: 10.3µM*; ELG1 DNA repair: inconclusive

What do the screens show for `COc1ccc2occ(C(=O)c3ccc(N)cc3)c2c1`?
SW480 rerep: -2.0%; AT treatment: 9.0%; p53 reactivator: 8.6%; ELG1 genotox: inconclusive; ELG1 DNA repair: inconclusive; MCF10A rerep: -2.6%

How did S=C(NCCc1ccccn1)Nc1ccccc1Cl do in these assays?
SW480 rerep: 9.2µM*; AT treatment: -2.1%; p53 reactivator: 11.2%; ELG1 genotox: 2.4%; ELG1 DNA repair: inconclusive; MCF10A rerep: 14.3%

What do the screens show for `N=c1c(C(=O)NC2CCCCC2)cc2c(=O)n3ccccc3nc2n1CC1CCCO1` (configuration not stated)?
SW480 rerep: 18.4µM*; AT treatment: 0.0%; p53 reactivator: 1.4%; ELG1 genotox: -2.7%; ELG1 DNA repair: -7.3%; MCF10A rerep: inconclusive

What do the screens show for `O=C1/C(=C/c2ccccc2O)SC(=S)N1Cc1cccnc1`?
SW480 rerep: inconclusive; AT treatment: -5.8%; p53 reactivator: 3.1%; ELG1 genotox: 10.8%; ELG1 DNA repair: 5.2%; MCF10A rerep: 6.51µM*

How did COc1ccccc1N(CC(=O)NCCSCc1cccc(C)c1)S(=O)(=O)c1ccccc1 do in these assays?
SW480 rerep: 15.7%; AT treatment: 17.9%; p53 reactivator: -1.5%; ELG1 genotox: -25.4%; ELG1 DNA repair: inconclusive; MCF10A rerep: 18.4µM*

How did Oc1ccc(-c2csc(-c3ccccc3)n2)cc1O do in these assays?
SW480 rerep: -6.6%; AT treatment: -1.5%; p53 reactivator: inconclusive; ELG1 genotox: inconclusive; ELG1 DNA repair: inconclusive; MCF10A rerep: 1.8%

How did Clc1ccc(NNc2ccnc3cc(Cl)ccc23)cc1 do in these assays?
SW480 rerep: -2.7%; AT treatment: 0.2%; p53 reactivator: -1.3%; ELG1 genotox: -1.7%; ELG1 DNA repair: 2.9%; MCF10A rerep: inconclusive

What do the screens show for `COc1ccc(-c2cc3nc(C)cc(NCCO)n3n2)cc1`?
SW480 rerep: -12.2%; AT treatment: -3.9%; p53 reactivator: 9.3%; ELG1 genotox: 9.2%; ELG1 DNA repair: inconclusive; MCF10A rerep: -1.0%

Results for CCc1ccc(OCC(=O)Nc2ccc3c(c2)OCCO3)cc1 ?
SW480 rerep: -1.4%; AT treatment: -2.7%; p53 reactivator: 16.6%; ELG1 genotox: 14.9%; ELG1 DNA repair: inconclusive; MCF10A rerep: 5.7%

How did O=C(NCc1ccc(Cl)cc1)c1ccc(NC(=O)C2CCCO2)cc1 (configuration not stated) do in these assays?
SW480 rerep: -1.3%; AT treatment: -0.6%; p53 reactivator: 5.2%; ELG1 genotox: 2.6%; ELG1 DNA repair: 18.7%; MCF10A rerep: -9.8%

How did CCc1cc2c(=O)c(-c3cscn3)coc2cc1O do in these assays?
SW480 rerep: -6.8%; AT treatment: 3.1%; p53 reactivator: inconclusive; ELG1 genotox: 13µM*; ELG1 DNA repair: inconclusive; MCF10A rerep: -1.2%

How did COc1cc(O)c(C(CCN2CCOCC2)c2ccc3c(c2)OCO3)c(OC)c1 (configuration not stated) do in these assays?
SW480 rerep: -5.1%; AT treatment: 35.1%; p53 reactivator: -4.2%; ELG1 genotox: -5.3%; ELG1 DNA repair: -0.7%; MCF10A rerep: 4.4%

How did CN(C)CCNc1nc2sc3c(c2c(=O)n1CCc1ccccc1)CCCCC3 do in these assays?
SW480 rerep: 18.4µM*; AT treatment: 5.4%; p53 reactivator: 2.7%; ELG1 genotox: 0.3%; ELG1 DNA repair: 15.4%; MCF10A rerep: inconclusive

How did COc1ccccc1NC(=O)C(=O)NCCC1CCCCN1S(=O)(=O)c1ccc(F)cc1 (configuration not stated) do in these assays?
SW480 rerep: -0.5%; AT treatment: -7.1%; p53 reactivator: -1.7%; ELG1 genotox: -6.7%; ELG1 DNA repair: inconclusive; MCF10A rerep: 8.0%

What do the screens show for `CCCNc1c(NS(=O)(=O)c2ccc(C3CCCCC3)cc2)c(=O)oc2ccccc12`?
SW480 rerep: inconclusive; AT treatment: -3.4%; p53 reactivator: -1.7%; ELG1 genotox: -0.3%; ELG1 DNA repair: 7.4%; MCF10A rerep: 11.6µM*

Results for Cc1ccc(C(=O)N2CCN(c3cccc(Cl)c3)CC2)cc1C ?
SW480 rerep: 11.6µM*; AT treatment: 2.6%; p53 reactivator: 0.2%; ELG1 genotox: -7.2%; ELG1 DNA repair: -20.2%; MCF10A rerep: 18.4µM*

Results for COc1ccc(O)c(C(=O)c2cc(SCC(=O)O)c3nc4sc5c(c4c(=O)n3c2)CCCC5)c1 ?
SW480 rerep: 6.2%; AT treatment: -9.9%; p53 reactivator: 17.3%; ELG1 genotox: 4.3%; ELG1 DNA repair: 8.0%; MCF10A rerep: 0.4%

Results for Cc1ccc(CNC(=O)c2cccc3c2C(=O)c2ccc(N4CCCCC4)cc2S3(=O)=O)cc1 ?
SW480 rerep: 4.0%; AT treatment: 0.3%; p53 reactivator: 5.1%; ELG1 genotox: -1.0%; ELG1 DNA repair: inconclusive; MCF10A rerep: inconclusive

How did CCN(CC)CCN1c2ccccc2Sc2ccccc21 do in these assays?
SW480 rerep: -2.7%; AT treatment: -3.7%; p53 reactivator: 18.2%; ELG1 genotox: -8.8%; ELG1 DNA repair: 2.4%; MCF10A rerep: 0.4%

Results for COc1ccc(-c2noc(-c3ccc(Br)o3)n2)cc1 ?
SW480 rerep: 6.4%; AT treatment: -3.8%; p53 reactivator: 19.3%; ELG1 genotox: inconclusive; ELG1 DNA repair: inconclusive; MCF10A rerep: 17.4%

Results for O=C1/C(=C\c2cccs2)Sc2ccc3ccccc3c21 ?
SW480 rerep: -0.6%; AT treatment: -5.3%; ELG1 genotox: 3.66µM*; ELG1 DNA repair: inconclusive; MCF10A rerep: -4.8%

How did COc1ccccc1N(C)S(=O)(=O)c1ccc(C(=O)N2CCCC(C(F)(F)F)C2)cc1 (configuration not stated) do in these assays?
SW480 rerep: 4.61µM*; AT treatment: -0.5%; p53 reactivator: -3.1%; ELG1 genotox: -2.2%; ELG1 DNA repair: -23.9%; MCF10A rerep: 7.8%
